The test addresses pT7_6His-AlfaTag-ZIF268 (human, UniProt P18146 335-423). The experiment in a line: PADIT-seq. Particulars: dsDNA, one strand shown.
On to “CTCGAGGATATCAAGATCTGGCCTCGGCCGCATGCGCGGAACCTCTAGCTAGCCGACTCACTATAGGGATAATCGCCCTGAGCAAAGACC”, for which the binding signal amounted to 0.0876 ± 0.0884 log2FC. The value for “CTCGAGGATATCAAGATCTGGCCTCGGCGCGTGGCGGGGAACCTCTAGCTAGCCGACTCACTATAGGGATAATCGCCCTGAGCAAAGACC” was 0.049 ± 0.11 log2FC; that for “CTCGAGGATATCAAGATCTGGCCTCGGCGCGTGGGCTGGAACCTCTAGCTAGCCGACTCACTATAGGGATAATCGCCCTGAGCAAAGACC” was 2.62 ± 0.0973 log2FC.

“CTCGAGGATATCAAGATCTGGCCTCGGCGCGGAGGCGGGAACCTCTAGCTAGCCGACTCACTATAGGGATAATCGCCCTGAGCAAAGACC” returned a binding signal of 1.88 ± 0.11 log2FC. As for “CTCGAGGATATCAAGATCTGGCCTCGGCGCGTGGTCGGGAACCTCTAGCTAGCCGACTCACTATAGGGATAATCGCCCTGAGCAAAGACC”, the figure is 0.471 ± 0.1 log2FC; as for “CTCGAGGATATCAAGATCTGGCCTCGGCCGCCCTCGCGGAACCTCTAGCTAGCCGACTCACTATAGGGATAATCGCCCTGAGCAAAGACC”, 0.0695 ± 0.102 log2FC; as for “CTCGAGGATATCAAGATCTGGCCTCGGCGCGGTGGCGGGAACCTCTAGCTAGCCGACTCACTATAGGGATAATCGCCCTGAGCAAAGACC”, 0.175 ± 0.118 log2FC.

Consider “CTCGAGGATATCAAGATCTGGCCTCGGCACATGGGCGGGAACCTCTAGCTAGCCGACTCACTATAGGGATAATCGCCCTGAGCAAAGACC”, for which the binding signal was 0.18 ± 0.0881 log2FC. Regarding “CTCGAGGATATCAAGATCTGGCCTCGGCTGCCCACGCGGAACCTCTAGCTAGCCGACTCACTATAGGGATAATCGCCCTGAGCAAAGACC”, the binding signal stood at 0.958 ± 0.086 log2FC. The value for “CTCGAGGATATCAAGATCTGGCCTCGGCGCGTGGTGAGGAACCTCTAGCTAGCCGACTCACTATAGGGATAATCGCCCTGAGCAAAGACC” was 0.258 ± 0.102 log2FC; that for “CTCGAGGATATCAAGATCTGGCCTCGGCGCGTGGGAGGGAACCTCTAGCTAGCCGACTCACTATAGGGATAATCGCCCTGAGCAAAGACC” was 3.65 ± 0.0848 log2FC; that for “CTCGAGGATATCAAGATCTGGCCTCGGCCGCCCACATGGAACCTCTAGCTAGCCGACTCACTATAGGGATAATCGCCCTGAGCAAAGACC” was 1.03 ± 0.0882 log2FC. The value for “CTCGAGGATATCAAGATCTGGCCTCGGCGCGTGGGCCGGAACCTCTAGCTAGCCGACTCACTATAGGGATAATCGCCCTGAGCAAAGACC” was 2.26 ± 0.0976 log2FC; that for “CTCGAGGATATCAAGATCTGGCCTCGGCCGCCCAGATGGAACCTCTAGCTAGCCGACTCACTATAGGGATAATCGCCCTGAGCAAAGACC” was 0.0137 ± 0.113 log2FC; that for “CTCGAGGATATCAAGATCTGGCCTCGGCCGCCCACCCGGAACCTCTAGCTAGCCGACTCACTATAGGGATAATCGCCCTGAGCAAAGACC” was 0.112 ± 0.113 log2FC. “CTCGAGGATATCAAGATCTGGCCTCGGCGACTGGGCGGGAACCTCTAGCTAGCCGACTCACTATAGGGATAATCGCCCTGAGCAAAGACC” came in with a binding signal of 0.0505 ± 0.0931 log2FC. As for “CTCGAGGATATCAAGATCTGGCCTCGGCCGCCCAAACGGAACCTCTAGCTAGCCGACTCACTATAGGGATAATCGCCCTGAGCAAAGACC”, the figure is 0.0706 ± 0.0989 log2FC; as for “CTCGAGGATATCAAGATCTGGCCTCGGCCGCCCATGGGGAACCTCTAGCTAGCCGACTCACTATAGGGATAATCGCCCTGAGCAAAGACC”, 0.0348 ± 0.099 log2FC; as for “CTCGAGGATATCAAGATCTGGCCTCGGCGCGTGGAGGGGAACCTCTAGCTAGCCGACTCACTATAGGGATAATCGCCCTGAGCAAAGACC”, 0.222 ± 0.116 log2FC. The value for “CTCGAGGATATCAAGATCTGGCCTCGGCGTTTGGGCGGGAACCTCTAGCTAGCCGACTCACTATAGGGATAATCGCCCTGAGCAAAGACC” was 0.123 ± 0.0893 log2FC; that for “CTCGAGGATATCAAGATCTGGCCTCGGCGCGTGGAAAGGAACCTCTAGCTAGCCGACTCACTATAGGGATAATCGCCCTGAGCAAAGACC” was 0.108 ± 0.113 log2FC.

Sequence “CTCGAGGATATCAAGATCTGGCCTCGGCGCGTGGTGCGGAACCTCTAGCTAGCCGACTCACTATAGGGATAATCGCCCTGAGCAAAGACC” showed a binding signal of 0.41 ± 0.0906 log2FC. The value for “CTCGAGGATATCAAGATCTGGCCTCGGCGCGTGGGGCGGAACCTCTAGCTAGCCGACTCACTATAGGGATAATCGCCCTGAGCAAAGACC” was 0.735 ± 0.107 log2FC.

The sequence “CTCGAGGATATCAAGATCTGGCCTCGGCCGCCCACAAGGAACCTCTAGCTAGCCGACTCACTATAGGGATAATCGCCCTGAGCAAAGACC” had a binding signal of 0.545 ± 0.102 log2FC. The value for “CTCGAGGATATCAAGATCTGGCCTCGGCCGCCCACGCGGAACCTCTAGCTAGCCGACTCACTATAGGGATAATCGCCCTGAGCAAAGACC” was 2.69 ± 0.0695 log2FC; that for “CTCGAGGATATCAAGATCTGGCCTCGGCGCGTGGGCAGGAACCTCTAGCTAGCCGACTCACTATAGGGATAATCGCCCTGAGCAAAGACC” was 2.8 ± 0.0823 log2FC. As for “CTCGAGGATATCAAGATCTGGCCTCGGCGCGTGGCAAGGAACCTCTAGCTAGCCGACTCACTATAGGGATAATCGCCCTGAGCAAAGACC”, the figure is 0.0121 ± 0.1 log2FC; as for “CTCGAGGATATCAAGATCTGGCCTCGGCGCGTGGCTAGGAACCTCTAGCTAGCCGACTCACTATAGGGATAATCGCCCTGAGCAAAGACC”, 0.021 ± 0.107 log2FC; as for “CTCGAGGATATCAAGATCTGGCCTCGGCGCGCGGGCGGGAACCTCTAGCTAGCCGACTCACTATAGGGATAATCGCCCTGAGCAAAGACC”, 1.18 ± 0.1 log2FC.
